Experimental data as given in PubChem BioAssay (NCATS).
Results filed as inconclusive are left out. Active and inactive are the calls of the source. Calls follow the shape of the dose curve; as a rule, active = well fitted curve in the direction sought with a large enough effect; inconclusive = small, poorly fitted or top-dose-only effect, or another doubt; inactive = no such curve, though single readings can be large; an effect the other way counts as inactive or inconclusive.

What was measured:
[1] = Quantitative highthroughput screen to assess conditional lethalithy of P12 Ichikawa cells grown in Human Plasma-Like Medium with dialyzed fetal bovine serum (HPLM+ds) (AID 1963879); details: ATP luminescence, 48 h; Potency: viability; series mostly up to 45.8 µM; also: nearly all actives have a fitted effect of over 35% in size
In short: (§1)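 Each medium arm—HPLM with 10% dialyzed FBS, or RPMI1640 with 5 mM glucose and 10% untreated or dialyzed FBS—was screened against an 11-point, 3-fold compound titration for 48 h at 37 °C, with CellTiter-Glo luminescence as endpoint.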

[2] = Quantitative highthroughput screen to assess conditional lethalithy of P12 Ichikawa cells grown in RPMI1640 with untreated serum (RPMI+s) (AID 1963881); details: ATP luminescence, 48 h; Potency: viability; series mostly up to 45.8 µM;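 also: 100% = DMSO wells and 0% = empty wells without cells; nearly all actives have a fitted effect of over 35% in size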
In short: as §1

[3] = Quantitative highthroughput screen to assess conditional lethalithy of SEM cells grown in Human Plasma-Like Medium with dialyzed fetal bovine serum (HPLM+ds) (AID 1963882); details: SEM B-ALL cells in HPLM+ds, CellTiter-Glo viability, 48 h; series mostly up to 45.8 µM; also: nearly all actives have a fitted effect of over 35% in size
In short: as §1

[4] = Quantitative highthroughput screen to assess conditional lethalithy of SEM cells grown in RPMI1640 with unreated serum (RPMI+s) (AID 1963883); details: SEM B-ALL cells, CellTiter-Glo viability, 48 h; series mostly up to 45.8 µM;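 also: 100% = DMSO wells and 0% = empty wells without cells; nearly all actives have a fitted effect of over 35% in size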
In short: as §1

[5] = biological target: Cytochrome P450 3A7 (Homo sapiens) (UniProt P24462); assay: Cytochrome P450 family 3 subfamily A member 7 (CYP3A7) small molecule antagonists: luciferase biochemical qHTS assay (AID 1963596); details: P450-Glo CYP3A7 enzyme luminescence, 1 h; series mostly up to 57.4 µM; also: % is scaled to controls: 0 for no effect and ±100 for the full control effect; nearly all actives have a fitted effect of over 40% in size
In short: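 Luminescence read-out (relative luminescence units) after 20 min with detection reagent, which stops the reaction. Enzyme, proluciferin substrate and compound preincubated 10 min, RT; NADPH regeneration system then started 1 h reaction. Ketoconazole as positive control.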

[6] = Viability qHTS for spleen associated tyrosine kinase inhibitor (SYKi) drug resistant MV4-11 cells (AID 1963824); details: SYKi-resistant MV4-11 viability, CellTiter-Glo, 72 h; series mostly up to 45 µM; also: nearly all actives have a fitted effect of over 35% in size
In short: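 SYK inhibitor-resistant MV4-11 AML cells, 500 per well, added to predispensed compounds and incubated 72 hr at 37 C, 5% CO2. Viability measured by CellTiter-Glo luminescence after 10 min at room temperature.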

[7] = Cellular viability qHTS for adrenocortical cancer (ACC) cell line SW-13 (AID 1963989); details: SW-13 ACC cells viability, CellTiter-Glo, 48 h; activity (max response): stronger effect = lower value;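 also: cells grown in serum-free medium with ITS supplement; % is scaled to controls: 0 for no effect and ±100 for the full control effect; nearly all actives have a fitted effect of over 65% in size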
In short: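 Viability was read as CellTiter-Glo luminescence after 48 h compound treatment (up to 46 uM final) of SW-13 cells grown serum-free; titration curves were fit with a four-parameter logistic model to give IC50 and efficacy.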

[8] = Cellular viability qHTS for adrenocortical cancer (ACC) cell line NCI-H295R (AID 1963990); details: CellTiter-Glo ATP luminescence, 48 h; series mostly up to 46.1 µM;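 also: 0% = DMSO only wells and -100% = full killing with cytotoxic reference compound; nearly all actives have a fitted effect of over 60% in size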
In short: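 CellTiter-Glo ATP luminescence, read 48 h after compound addition, measured viability of NCI-H295R adrenocortical cells grown serum-free with ITS. Final concentrations spanned up to 46 uM. Data normalized to DMSO and doxorubicin, fitted for IC50 and maximal response.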

[9] = Quantitative highthroughput screen to assess conditional lethalithy of NOMO1 cells grown in RPMI1640 with untreated serum (RPMI+s) (AID 1963876); details: NOMO1 AML cells in RPMI+serum, CellTiter-Glo viability, 48 h; series mostly up to 45.8 µM
In short: as §1

[10] = Quantitative highthroughput screen to assess conditional lethalithy of P12 Ichikawa cells grown in RPMI1640 with dialyzed fetal bovine serum (RPMI+ds) (AID 1963880); details: ATP luminescence, 48 h; Potency: P12-Ichikawa viability; series mostly up to 45.8 µM
In short: as §1

[11] = Quantitative highthroughput screen to assess conditional lethalithy of SEM cells grown in RPMI1640 with dialyzed fetal bovine serum (RPMI+ds) (AID 1963884); details: SEM B-ALL cells, RPMI+dialyzed FBS, CellTiter-Glo viability, 48 h; series mostly up to 45.8 µM
In short: as §1

[12] = Viability qHTS for spleen associated tyrosine kinase inhibitor (SYKi) naive MV4-11 cells (AID 1963823); details: MV4-11 AML viability, CellTiter-Glo luminescence, 72 h; series mostly up to 45 µM; also: nearly all actives have a fitted effect of over 40% in size
In short: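 Seeding of 500 SYKi-naive MV4-11 cells per well onto pre-dispensed compounds preceded a 72 hr incubation at 37 C. Luminescent CellTiter-Glo signal, read after 10 min at room temperature, reflected viable cells.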

Cytochrome P450 3A7 (Homo sapiens), sequence (P24462 whole entry, looked up): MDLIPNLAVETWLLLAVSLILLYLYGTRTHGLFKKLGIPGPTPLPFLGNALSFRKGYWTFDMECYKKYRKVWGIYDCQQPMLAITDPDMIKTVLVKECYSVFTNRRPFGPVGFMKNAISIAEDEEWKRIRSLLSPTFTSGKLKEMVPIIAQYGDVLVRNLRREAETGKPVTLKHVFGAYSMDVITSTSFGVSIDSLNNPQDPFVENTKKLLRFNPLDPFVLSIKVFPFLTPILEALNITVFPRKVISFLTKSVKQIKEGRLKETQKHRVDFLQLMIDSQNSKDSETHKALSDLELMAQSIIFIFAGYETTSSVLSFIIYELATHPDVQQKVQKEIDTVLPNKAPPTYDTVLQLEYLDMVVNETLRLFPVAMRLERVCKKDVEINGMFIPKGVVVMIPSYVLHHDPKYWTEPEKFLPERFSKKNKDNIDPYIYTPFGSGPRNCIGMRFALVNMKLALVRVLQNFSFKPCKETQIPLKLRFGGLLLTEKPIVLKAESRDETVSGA

CN(C)[C@@H]1C(=O)C(C(N)=O)=C(O)[C@@]2(O)C(=O)C3=C(O)c4c(O)cccc4[C@@](C)(O)[C@H]3[C@H](O)[C@@H]12
inactive: Potency [1] | Potency [2] | Potency [3] | Potency [4]

COCCOCCO
inactive: Potency [5] | Potency [6] | activity (max response) [7] -1.21% | Potency [8]

CC(=O)Nc1cc([As](=O)(O)O)ccc1O
inactive: Potency [5] | Potency [6] | activity (max response) [7] 8.13% | Potency [8]

CCC1(c2cccc(O)c2)CCCCN(C)C1 (stereo not drawn)
inactive: Potency [5] | Potency [6] | activity (max response) [7] -10.4% | Potency [8]

Oc1ccc(Cl)cc1
inactive: Potency [5] | Potency [6] | activity (max response) [7] 10.2% | Potency [8]

CC(=O)N(C)c1cccc(-c2ccnc3c(C(=O)c4cccs4)cnn23)c1
inactive: Potency [5] | Potency [9] | Potency [1] | Potency [10] | Potency [11]

O=C(N[C@H]1N=C(c2ccccc2F)c2cccc3c2N(CC3)C1=O)c1cc2ccccc2[nH]1
inactive: Potency [5] | activity (max response) [7] 11.2%

Oc1ccc2c3c1O[C@H]1[C@@H](O)C=C[C@H]4[C@@H](C2)NCC[C@@]341
inactive: Potency [5] | Potency [12] | Potency [8]

CCC(C)C(C)(COC(N)=O)COC(N)=O (stereo not drawn)
inactive: Potency [5] | Potency [6] | activity (max response) [7] 2.89% | Potency [8]

CCN(CC)C(C)C(=O)c1ccccc1 (stereo not drawn)
inactive: Potency [5] | Potency [6] | Potency [8]

COc1ccc(C(CN(C)C)C2(O)CCCCC2)cc1 (stereo not drawn)
inactive: Potency [5] | Potency [6] | Potency [2] | activity (max response) [7] 0.648% | Potency [8]

C#CC(O)(C=CCl)CC (stereo not drawn)
inactive: Potency [5] | Potency [12] | Potency [8]

C[C@H]1[C@@H]2Cc3ccc(O)cc3[C@@]1(C)CCN2C
inactive: Potency [5] | Potency [12] | Potency [8]
